Key:
[1] = system: Human papillomavirus type 1a protein E7 (residues 44-93); experiment: small molecules binding HPV E7 44-93 – biochemical, small-molecule microarray, residues 44-93, 635 nm fluorescence, primary screen (AID 1108); conditions: fluorescence 635 nm, higher = more signal;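 further: E7 fragment applied at 1 µg/mL in TBST for 1 h at 4 C; score combines spot fluorescence with its signal to noise ratio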
[2] = hepatitis C replication reporter changes, two-sided – Huh7 cells, luciferase reporter, HCV replication inhibitor project, primary screen (AID 1109); conditions: Huh7 HCV replicon luciferase reporter, 48 h; higher = more signal;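 further: huh7 hepatoma cells harbouring a luciferase neomycin HCV replicon reporter; luciferase luminescence as measure of HCV replicon replication; test concentration not given here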
[3] = target: Left-right determination factor 2 (Homo sapiens) (UniProt O00292); experiment: small molecules binding LEFTY2 protein – biochemical, small-molecule microarray, 635 nm fluorescence scan, primary screen (AID 1110); conditions: higher = more signal
Left-right determination factor 2 (Homo sapiens), sequence (O00292 whole entry, looked up): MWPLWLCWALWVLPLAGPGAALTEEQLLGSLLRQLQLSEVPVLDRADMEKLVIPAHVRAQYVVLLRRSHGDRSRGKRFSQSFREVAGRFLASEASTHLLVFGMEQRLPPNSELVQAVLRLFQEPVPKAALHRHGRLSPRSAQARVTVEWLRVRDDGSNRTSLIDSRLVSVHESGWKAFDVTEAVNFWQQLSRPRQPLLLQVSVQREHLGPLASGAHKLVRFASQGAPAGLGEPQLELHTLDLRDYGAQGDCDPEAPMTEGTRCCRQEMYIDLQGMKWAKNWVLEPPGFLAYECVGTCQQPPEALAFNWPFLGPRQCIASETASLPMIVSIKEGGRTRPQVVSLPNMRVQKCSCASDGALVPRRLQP

[4] = target: Calmodulin-1 (Homo sapiens) (UniProt P0DP23); experiment: small molecules binding calmodulin-1 with EGTA – biochemical, small-molecule microarray, Cy5-labelled CALM1, profiling panel (AID 1111); conditions: Cy5-CALM1 binding fluorescence, higher = more signal;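 further: labelled calmodulin applied in Tris saline Tween buffer holding calcium plus EGTA and DTT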
[5] = target: Calmodulin-1 (Homo sapiens) (UniProt P0DP23); experiment: small molecules binding Ca-loaded calmodulin-1 – biochemical, small-molecule microarray, Cy5-labelled CALM1, plus calcium, artefact control for SMM control-protein annotation, profiling panel (AID 1112); conditions: Cy5-CALM1 binding fluorescence, higher = more signal;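 further: score merges spot fluorescence with signal to noise from triplicate slides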
[6] = probe aWnt5a binding to arrayed compounds – biochemical, biotinylated probe, 635/667 nm fluorescence, primary screen (AID 1113); conditions: small-molecule microarray, higher = more signal;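 further: score merges 667 nm fluorescence intensity with signal-to-noise per printed feature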
[7] = probe aShh binding to arrayed compounds – biochemical, biotinylated probe, 635/667 nm fluorescence, primary screen (AID 1114); conditions: small-molecule microarray, higher = more signal;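 further: probe is biotin-labelled aShh protein from a stem cell growth factor screen; measures binding of labelled protein to compounds printed on the slide; score merges feature fluorescence at 667 nm with signal-to-noise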
[8] = probe aNog binding to arrayed compounds – biochemical, biotinylated probe, 635/667 nm fluorescence, primary screen (AID 1115); conditions: small-molecule microarray, higher = more signal;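 further: probe is biotinylated aNog protein used at 0.15 µg/mL for 1 h at 4 C; z-score combines 667 nm fluorescence of each spot with its signal to noise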
[9] = target: Torsin-1A-interacting protein 1 (Homo sapiens) (UniProt Q5JTV8); experiment: compound microarray binding of lysate hLAP1 – cell lysate, small-molecule microarray, COS7 lysate, 635/667 nm fluorescence, primary screen (AID 1116); conditions: 635 nm fluorescence, higher = more signal
Torsin-1A-interacting protein 1 (Homo sapiens), sequence (Q5JTV8 whole entry, looked up): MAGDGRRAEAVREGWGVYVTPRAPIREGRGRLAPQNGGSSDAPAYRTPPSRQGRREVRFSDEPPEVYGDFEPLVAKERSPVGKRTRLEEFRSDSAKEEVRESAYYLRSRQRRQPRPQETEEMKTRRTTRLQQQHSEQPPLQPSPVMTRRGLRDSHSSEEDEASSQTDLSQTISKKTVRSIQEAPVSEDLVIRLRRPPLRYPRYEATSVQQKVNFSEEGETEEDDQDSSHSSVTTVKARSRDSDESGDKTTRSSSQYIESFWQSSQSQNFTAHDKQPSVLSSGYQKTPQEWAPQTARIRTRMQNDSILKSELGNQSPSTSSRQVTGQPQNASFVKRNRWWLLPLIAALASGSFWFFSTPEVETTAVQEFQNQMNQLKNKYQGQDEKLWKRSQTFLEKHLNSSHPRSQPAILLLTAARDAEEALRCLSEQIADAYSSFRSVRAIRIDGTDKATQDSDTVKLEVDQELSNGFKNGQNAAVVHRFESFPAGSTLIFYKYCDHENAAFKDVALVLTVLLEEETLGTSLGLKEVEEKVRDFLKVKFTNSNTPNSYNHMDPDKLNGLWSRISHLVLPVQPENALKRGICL

[10] = target: Alpha-bungarotoxin (Bungarus multicinctus) (UniProt P60615); experiment: compounds binding labelled alpha-BTX control protein – biochemical, small-molecule microarray, Alexa647 label, 635/667 nm fluorescence, artefact control for SMM control protein annotation, profiling panel (AID 1117); conditions: alpha-BTX-A647 binding fluorescence, higher = more signal
Alpha-bungarotoxin (Bungarus multicinctus), sequence (P60615 whole entry, looked up): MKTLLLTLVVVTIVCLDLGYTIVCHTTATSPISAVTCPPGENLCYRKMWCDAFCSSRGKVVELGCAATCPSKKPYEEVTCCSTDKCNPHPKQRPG

SMILES: CN(C)CCCC[C@@H]1NC(=O)[C@H]2C[C@@H](C(=O)NCc3ccc(F)cc3)[C@@H](c3ccc(O)cc3)N2C1=O
- composite z-score [1]: -0.247
- z-score [2]: 0.206
- composite z-score [3]: 1.15
- composite z-score [4]: -1.08
- composite z-score [5]: 0.354
- composite z-score [6]: -0.0748
- composite z-score [7]: 0.365
- composite z-score [8]: -0.273
- composite z-score [9]: 1.03
- composite z-score [10]: 2.5

SMILES: [N-]=[N+]=NCc1ccccc1C[C@]1(C(=O)N2CCOCC2)N=C(c2ccc(OCCCO)cc2)O[C@H]1c1ccccc1CN=[N+]=[N-]
- composite z-score [1]: 0.344
- z-score [2]: -2.48
- composite z-score [3]: -0.0716
- composite z-score [4]: 2.49
- composite z-score [5]: 1.28
- composite z-score [6]: 0.653
- composite z-score [7]: 0.564
- composite z-score [8]: 0.967
- composite z-score [9]: 2.79
- composite z-score [10]: 2.74

SMILES: Cc1ccc(S[C@]2(C(=O)NCCN3CCOCC3)CC(=O)N(C3CCCCC3)[C@@H]2c2ccc(CO)cc2I)cc1
- composite z-score [1]: 1.46
- z-score [2]: -3.05
- composite z-score [3]: 0.134
- composite z-score [4]: 0.562
- composite z-score [5]: 0.326
- composite z-score [6]: 0.0214
- composite z-score [7]: 0.23
- composite z-score [8]: -0.0098
- composite z-score [9]: 1.37
- composite z-score [10]: 1.23

SMILES: COc1ccc(C#Cc2ccc3c(c2)[C@]2(C(=O)N3)[C@H](c3ccc(OCCO)cc3)N3[C@H](c4ccccc4)[C@H](c4ccccc4)OC(=O)[C@H]3[C@@H]2C(=O)O)cc1
- composite z-score [1]: 1.46
- z-score [2]: -1.3
- composite z-score [3]: 0.362
- composite z-score [4]: -0.17
- composite z-score [5]: -0.893
- composite z-score [6]: -0.0028
- composite z-score [7]: -0.0999
- composite z-score [8]: 1.81
- composite z-score [9]: 0.523
- composite z-score [10]: 0.485

SMILES: CO[C@H]1O[C@H](CO)[C@@H](OC(=O)Nc2ccccc2)[C@@H]2OC(=O)[C@H](Cc3ccccc3)C/C=C/C[C@@H](Cc3ccccc3)C(=O)O[C@@H]12
- composite z-score [1]: 1.04
- z-score [2]: -3.45
- composite z-score [3]: 0.587
- composite z-score [4]: 1.68
- composite z-score [5]: -0.123
- composite z-score [6]: -0.0545
- composite z-score [7]: 0.0639
- composite z-score [8]: 0.696
- composite z-score [9]: 1.07
- composite z-score [10]: 0.269

SMILES: COCCOC(=O)N1C(=O)[C@@]2(c3cc(C#CCC(C(=O)OC)C(=O)OC)ccc31)[C@H](C(=O)N1CCCCCCC1)[C@H]1C(=O)O[C@H](c3ccccc3)[C@H](c3ccccc3)N1[C@@H]2c1ccccc1OCCO
- composite z-score [1]: 1.32
- z-score [2]: -2.25
- composite z-score [3]: 1.09
- composite z-score [4]: 2.56
- composite z-score [5]: 1.63
- composite z-score [6]: 0.931
- composite z-score [7]: 2.96
- composite z-score [8]: 3.14
- composite z-score [9]: 3.82
- composite z-score [10]: 2.51

SMILES: O=c1cccc(-c2ccccc2C(F)(F)F)o1
- composite z-score [1]: -0.438
- z-score [2]: -0.445
- composite z-score [3]: -0.747
- composite z-score [4]: -0.294
- composite z-score [5]: 0.243
- composite z-score [6]: 0.421
- composite z-score [7]: 0.417
- composite z-score [8]: 1.08
- composite z-score [9]: -0.211
- composite z-score [10]: -0.678

SMILES: COc1ccccc1CN1C(=O)c2ccccc2[C@@H](C(=O)NCCCN(C)C)[C@@H]1c1ccc(CO)cc1
- composite z-score [1]: -1.09
- z-score [2]: -1.98
- composite z-score [3]: 0.155
- composite z-score [4]: -0.388
- composite z-score [5]: -0.298
- composite z-score [6]: -0.0529
- composite z-score [7]: -0.0263
- composite z-score [8]: -0.337
- composite z-score [9]: 0.55
- composite z-score [10]: 0.256

SMILES: N[C@@H](Cc1ccccc1)Cn1cc(C2(O)CCCCC2)nn1
- composite z-score [1]: 0.488
- z-score [2]: 0.118
- composite z-score [3]: 0.0904
- composite z-score [4]: 0.816
- composite z-score [5]: -0.431
- composite z-score [6]: -0.0236
- composite z-score [7]: 0.23
- composite z-score [8]: -0.0827
- composite z-score [9]: 0.228
- composite z-score [10]: 0.967

SMILES: C=C(/C(=C/C[C@@H](OC(C)=O)c1ccccc1OCCO)c1cc(C(=O)OC)ccc1OC)C(C)C
- composite z-score [1]: 0.326
- z-score [2]: -1.69
- composite z-score [3]: -0.0061
- composite z-score [4]: 0.543
- composite z-score [5]: -0.692
- composite z-score [6]: -0.0643
- composite z-score [7]: -0.304
- composite z-score [8]: 0.051
- composite z-score [9]: 0.385
- composite z-score [10]: -0.598

SMILES: CN(C)CCCC[C@@H]1NC(=O)[C@@H]2C[C@H](C(=O)NCc3ccc(F)cc3)[C@H](c3ccc(O)cc3)N2C1=O
- composite z-score [1]: 0.16
- z-score [2]: -0.0619
- composite z-score [3]: -0.275
- composite z-score [4]: -0.638
- composite z-score [5]: 0.235
- composite z-score [6]: -0.204
- composite z-score [7]: -0.138
- composite z-score [8]: -0.0503
- composite z-score [9]: 0.385
- composite z-score [10]: -0.407

SMILES: [N-]=[N+]=NCc1ccccc1[C@@H]1OC(c2ccc(OCCCO)cc2)=N[C@]1(Cc1ccccc1)C(=O)NCc1ccccc1
- composite z-score [1]: 1.28
- z-score [2]: -2.34
- composite z-score [3]: 0.0086
- composite z-score [4]: 1.87
- composite z-score [5]: 0.237
- composite z-score [6]: 0.0495
- composite z-score [7]: 0.0181
- composite z-score [8]: -0.489
- composite z-score [9]: 1.12
- composite z-score [10]: 0.688

SMILES: CCCC[C@H]1OB(O)C[C@H]2C1=C(COC)C[C@H]1C(=O)C=CC(=O)[C@H]12
- composite z-score [1]: 0.275
- z-score [2]: -1.33
- composite z-score [3]: 0.594
- composite z-score [4]: -0.321
- composite z-score [5]: -0.728
- composite z-score [6]: -0.101
- composite z-score [7]: 0.0062
- composite z-score [8]: -0.0344
- composite z-score [9]: -0.22
- composite z-score [10]: 0.567

SMILES: CCOC(=O)C[C@H]1[C@H](OC(=O)c2ccc(-c3ccccc3)cc2)[C@@H](NC(=O)c2ccc3ccccc3c2)c2cc(OCCCO)ccc2N1C(=O)c1ccccc1
- composite z-score [1]: 0.965
- z-score [2]: -1.09
- composite z-score [3]: 0.564
- composite z-score [4]: 0.128
- composite z-score [5]: 0.116
- composite z-score [6]: 0.163
- composite z-score [7]: 0.0637
- composite z-score [8]: 0.0395
- composite z-score [9]: 0.341
- composite z-score [10]: 0.509

SMILES: C=CC[C@]1(C(=O)NCc2ccccc2)COC(c2ccc(OCCCO)cc2)=N1
- composite z-score [1]: -0.298
- z-score [2]: -1.65
- composite z-score [3]: -1
- composite z-score [4]: 0.388
- composite z-score [5]: -0.733
- composite z-score [6]: 0.0293
- composite z-score [7]: 0.0982
- composite z-score [8]: 0.54
- composite z-score [9]: 3.03
- composite z-score [10]: 3.83

SMILES: CCCCCCc1nc(-c2ccc(OC)nc2)cc2c1[Si](C(C)C)(C(C)C)OC2
- composite z-score [1]: -0.611
- z-score [2]: 1.09
- composite z-score [3]: -0.147
- composite z-score [4]: -0.464
- composite z-score [5]: 0.0559
- composite z-score [6]: -0.0643
- composite z-score [7]: -0.262
- composite z-score [8]: -0.0965
- composite z-score [9]: -0.346
- composite z-score [10]: 0.502

SMILES: C=C(CCCC)C(=O)CC[C@H](OC(C)=O)c1ccccc1OCCO
- composite z-score [1]: -0.0354
- z-score [2]: -3.4
- composite z-score [3]: 0.549
- composite z-score [4]: -0.592
- composite z-score [5]: -1.13
- composite z-score [6]: -0.0182
- composite z-score [7]: 0.0121
- composite z-score [8]: -0.234
- composite z-score [9]: 0.173
- composite z-score [10]: -0.106

SMILES: C=CCC(OC(C)=O)[C@@H]1[C@@H](N(Cc2cccc3ccccc23)C(=O)c2cccc3ccccc23)c2cc(OCCCO)ccc2N1C(=O)Cc1ccc2ccccc2c1 (stereo not given in full)
- composite z-score [1]: 0.281
- z-score [2]: 0.108
- composite z-score [3]: -0.277
- composite z-score [4]: -0.603
- composite z-score [5]: -0.177
- composite z-score [6]: -0.0685
- composite z-score [7]: -0.138
- composite z-score [8]: 0.255
- composite z-score [9]: 0.0057
- composite z-score [10]: -0.424

SMILES: C=CCC(OC(C)=O)[C@@H]1[C@@H](N(Cc2ccc(-c3cccc(C(F)(F)F)c3)o2)C(=O)c2cccc3ccccc23)c2cc(OCCCO)ccc2N1C(=O)c1ccc2ccccc2n1 (stereo not given in full)
- composite z-score [1]: -0.193
- z-score [2]: 0.66
- composite z-score [3]: -0.309
- composite z-score [4]: -0.484
- composite z-score [5]: -0.108
- composite z-score [6]: -0.0459
- composite z-score [7]: 0.227
- composite z-score [8]: 0.169
- composite z-score [9]: 0.406
- composite z-score [10]: -0.482

SMILES: Cc1ccc(S(=O)(=O)N2[C@@H](c3ccccc3)C(C(=O)O)=CC[C@H]2c2ccc(C#N)cc2)cc1
- composite z-score [1]: 1.24
- z-score [2]: -0.494
- composite z-score [3]: -0.145
- composite z-score [4]: 0.302
- composite z-score [5]: -0.269
- composite z-score [6]: 0.0267
- composite z-score [7]: 0.385
- composite z-score [8]: 0.823
- composite z-score [9]: 1.84
- composite z-score [10]: 1.57

SMILES: COc1ccc(NN2C(C(O)c3cc(C(F)(F)F)cc(C(F)(F)F)c3)C=CC3C(=O)N(C4CCCCC4)C(=O)C32)cc1 (stereo not given)
- composite z-score [1]: 0.258
- z-score [2]: -1.79
- composite z-score [3]: -0.0774
- composite z-score [4]: 1.66
- composite z-score [5]: 0.0635
- composite z-score [6]: 0.485
- composite z-score [7]: 0.611
- composite z-score [8]: 1.82
- composite z-score [9]: 1.06
- composite z-score [10]: 0.698

From PubChem BioAssay
